Records with an inconclusive call do not appear. Calls of active or inactive are those of the source. The call rests on the fitted dose curve; in most records, active means well fitted cell-killing curve with a large enough effect; inconclusive means small, poorly fitted or top-dose-only effect; inactive means flat fitted curve, though single readings scatter.
Potency means the concentration at half of the fitted maximal effect.

This assay is described as follows: qHTS of pediatric cancer cell lines to identify multiple opportunities for drug repurposing: Primary screen for RD cells (AID 1347104). Further: nearly all actives have a fitted effect of over 55% in size. To be noted: RD rhabdomyosarcoma viability, CellTiter-Glo luminescence, 48 h; series mostly up to 46 µM. The source says: Drug repurposing or repositioning has been offered as a strategy for drug development in oncology programs. This approach has special potential for childhood cancers and other rare or orphan diseases, where the expected return on new drug development has been a disincentive to pharmaceuticals. […] In this project we exploit the poly-pharmacology of drugs to discover new indications via phenotypic screening of a panel of 19 well-characterized cell lines derived from solid tumors seen in children and adolescents. The goal is to identify approved drugs with previously unrecognized anticancer properties that has the potential to reveal new mechanisms and biological processes involved in carcinogenesis or drug resistance. We employed a titration-based paradigm (quantitative high-throughput screening or qHTS), where all compounds were tested at multiple concentrations for their effect on cell viability. Concentration-response curves (CRCs) were derived directly from the primary screen, and both potency and efficacy values were used to identify compounds with robust bioactivity profiles. We screened the NIH Chemical Genomics Center (NCGC) Pharmaceutical Collection (NPC) and Mechanism Interrogation Plate (MIPE) small molecule collections of approved and investigational compounds against these cell lines; and measured metabolically active cells after 48 hours of compound treatment as a proxy for cell viability. […] Assay Submitter: Nathalia J. Martinez, National Center for Advancing Translational Sciences, National Institutes of Health, Rockville, MD, USA; email: natalia.martinez@nih.gov Shen, M et al. Quantitative high-throughput phenotypic screening of pediatric cancer cell lines identifies multiple opportunities for drug repurposing. Oncotarget 2017 Dec 19;9(4):4758-4772. PMID 29435139.
The cells were obtained from University of North Carolina (UNC), Pediatric Preclinical Testing Program (PPT), and Coriell Institute (CI). qHTS cell viability assay: Cells were assayed in growth media at a density of 500-1,000 cells/well. Five microliters of cells were dispensed into 1,536-well, white, solid-bottom, TC-treated plates (Greiner Bio One) using a multidrop dispenser and incubated at 37 degrees C, 5% CO2, under a humidified atmosphere for 5 hours. Twenty-three nanoliters of compounds and controls (neutral control DMSO or positive control bortezomib at final concentration of 2.3 µM) were subsequently transferred by Kalypsys pintool. For primary screens, the MIPE collection was tested at 11-point dilutions (final concentrations range from 0.78 nM to 46 µM) and the NPC collection at 8-point dilutions (final concentrations range from 0.59 nM to 46 µM). Compounds tested in follow-up screens were assayed at 11-point dilutions. Cells were incubated for 48 hours, followed by addition of 3 µL of CellTiter-Glo (Promega). After a 15 min incubation at room temperature, samples were analyzed for luminescence intensity using a ViewLux High-throughput CCD imager equipped with clear filters.
A general note: Quantitative high-throughput screening tests each substance at several concentrations.
On to `CC(C)[C@H](C(=O)Nc1ccc(C(=O)NO)cc1)c1ccccc1`, for which the Potency is 2.64 µM (active). Same read-out and setting: then `COc1cccc2nc(-c3cccs3)nc(NN3C(=O)C=C(C)C3=O)c12`, with 5.26 µM (active). As to `Cc1[nH]c2ccccc2c1CCNCc1ccc(C=CC(=O)NO)cc1`, the Potency was 0.372 µM (active). Same read-out and setting: then `COc1ccc(C=Cc2cc(OC)c(OC)c(OC)c2)cc1O`, with “inactive”. The same measure, in the same setting: then `CCn1nnc2c(N3CCOCC3)nc(-c3ccc(NC(=O)Nc4ccc(C(=O)N5CCN(C)CC5)cc4)cc3)nc21`, with 0.0264 µM (active); and `CN1c2cc(O)c(N=NC(N)=O)cc2CC1S(=O)(=O)O` (stereo not given), with “inactive”. Turning to `COc1ccc(CC2c3cc(OC)c(OC)cc3CC[N+]2(C)CCC(=O)OCCCCCOC(=O)CC[N+]2(C)CCc3cc(OC)c(OC)cc3C2Cc2ccc(OC)c(OC)c2)cc1OC` (stereo not given), the activity change, negative = cytotoxic was 4.63% [at 9.22 µM] (inactive). Turning to `C#Cc1cccc(Nc2ncnc3cc(OC)c(OCCCCCCC(=O)NO)cc23)c1`, the Potency was 0.187 µM (active). Still for that read-out and setting: then `CNC(=O)c1ccc(-c2cnc3ncc(Cc4ccc5ncccc5c4)n3n2)cc1F`, with “inactive”. In the case of `CC(C)c1cnn2c(NCc3ccccc3)cc(N[C@@H](CO)[C@H](O)CO)nc12`, the Potency is 0.372 µM (active).

Consider `CC(=O)SC[C@@H](C)C(=O)N1CCC[C@H]1C(=O)N[C@@H](Cc1ccccc1)C(=O)O`, for which the Potency entry is “inactive”. On to `c1nc2nc(Nc3ccc(N4CCOCC4)cc3)nc(NC3CCCCC3)c2[nH]1`, for which the Potency is 13.2 µM (active). For the molecule `Nc1nc(-c2nn(Cc3ccccc3F)c3ncccc23)nc(N)c1N1CCOCC1`, the Potency result is “inactive”. For the molecule `C1=CCOCc2cc(ccc2OCCN2CCCC2)Nc2nccc(n2)-c2cccc(c2)OCC1`, the Potency was 11.8 µM (active). Turning to `c1cc(-c2cnn3cc(-c4ccc(OCCN5CCCCC5)cc4)cnc23)ccn1`, the Potency is 18.7 µM (active).

Turning to `C1Cc2[nH]nc(-c3nn[nH]n3)c2C1`, the Potency entry was “inactive”. The same measure, in the same setting: then `CC[C@@H]1C(=O)N(C)c2cnc(Nc3ccc(C(=O)NC4CCC(N5CCN(CC6CC6)CC5)CC4)cc3OC)nc2N1C(C)C` (stereo not given in full), with 0.187 µM (active). On the same count and under the same terms, then `COC(=O)[C@]12CCC(C)(C)C[C@@H]1[C@@H]1C(=O)C=C3[C@@]4(C)C=C(C#N)C(=O)C(C)(C)[C@@H]4CC[C@@]3(C)[C@]1(C)CC2`, with 0.526 µM (active); and `CC[C@H]1CN2CCc3cc(OC)c(OC)cc3[C@H]2C[C@@H]1C[C@@H]1NCCc2cc(OC)c(OC)cc21`, with 0.469 µM (active). The same measure, in the same setting: then `COc1cc(-c2nn(C3CCC(N4CCN(C(C)=O)CC4)CC3)c3ncnc(N)c23)ccc1NC(=O)c1cc2ccccc2n1C` (stereo not given), with 0.662 µM (active); and `O=c1[nH]c(=O)n(C2CCCO2)cc1F` (stereo not given), with “inactive”. For `O=C(CCCCCCC(=O)Nc1ccc([C@H]2O[C@@H](CSc3nc(-c4ccccc4)c(-c4ccccc4)o3)C[C@@H](c3ccc(CO)cc3)O2)cc1)NO`, the Potency is 16.6 µM (active). As to `Cc1c(CN2CCN(S(C)(=O)=O)CC2)sc2c(N3CCOCC3)nc(-c3cnc(N)nc3)nc12`, the Potency is 0.132 µM (active). On the same count and under the same terms, then `c1ccc2c(CCNc3ccc(Nc4ccncc4)cc3)c[nH]c2c1`, with 26.4 µM (active); and `COc1ccc2c(OCc3nnc4ccc(-c5ccccc5)nn34)ccnc2c1`, with “inactive”.

For `C=CC(=O)Nc1cccc(Oc2nc(Nc3ccc(N4CCN(C)CC4)cc3)ncc2Cl)c1`, the Potency was 20.9 µM (active).

For `Cc1cc(Nc2cc(N3CCN(C)CC3)nc(Sc3ccc(NC(=O)C4CC4)cc3)n2)n[nH]1`, the Potency is 18.7 µM (active). Consider `C[C@]12CC[C@H](O)CC1=CCC1C2CC[C@]2(C)C(n3cnc4ccccc43)=CCC12` (stereo not given in full), for which the Potency result is “inactive”.

For the molecule `CC1COC2(CCN(c3nc(=O)c4cc(C(F)(F)F)cc([N+](=O)[O-])c4s3)CC2)O1` (stereo not given), the Potency result is “inactive”. Same read-out and setting: then `NC(=O)Nc1cc(-c2cccc(F)c2)sc1C(=O)N[C@H]1CCCNC1`, with 3.72 µM (active); and `COc1cc2c(Oc3ccc4[nH]c(C)cc4c3F)ncnc2cc1OCCCN1CCCC1`, with 26.4 µM (active). Still for that read-out and setting: then `CN(C)CCCN=c1c2ccccc2n(C)c2[nH]c(=O)n(C)c(=O)c12`, with 13.2 µM (active); and `O=C(Nc1ncc(-c2cc(C(F)F)nn2-c2c(Cl)cccc2Cl)s1)C1CC1`, with 0.418 µM (active). Consider `CS(=O)(=O)N1CCN(Cc2cc3nc(-c4cccc5[nH]ncc45)nc(N4CCOCC4)c3s2)CC1`, for which the Potency is 1.05 µM (active). Same read-out and setting: then `COc1cc2ncnc(Nc3ccc(F)c(Cl)c3)c2cc1NC(=O)C=CCN1CCCCC1`, with 29.6 µM (active); and `CN(C)Cc1c(C(=O)NCCOc2ccc(C(=O)NO)cc2)oc2ccccc12`, with 1.87 µM (active).

Turning to `CCOC(=O)C1=C(C)NC2=C(C(=O)CC(C)(C)C2)C1c1ccc(-c2ccccc2)cc1` (stereo not given), the Potency is 16.6 µM (active). The same measure, in the same setting: then `C=CC(=O)Nc1cc2c(Nc3ccc(F)c(Cl)c3)ncnc2cc1OCCCN1CCOCC1`, with 18.7 µM (active); and `CC(C)(O)CCc1ccc(OCc2cc(-c3cccc(OC(F)F)c3)c3ncccc3c2)cc1`, with “inactive”. Still for that read-out and setting: then `CN(C1CCc2c(c3ccccc3n2CC(=O)O)C1)S(=O)(=O)c1ccc(F)cc1` (stereo not given), with 4.18 µM (active).

The values above are taken from PubChem BioAssay (NCATS).
